GPT2 inh = blocks human glutamate pyruvate transaminase 2. Q8TD30. Recombinant GPT2, coupled pyruvate oxidase/HRP Amplex Red fluorescence. Potency, µM (titrated, usually from 57.7 µM), most hits filed as inhibitors. actives 0.25% (n = 100,000). AID 1671188; also: nearly all actives have a fitted effect of over 60% in size
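Fluorescence of coupled pyruvate oxidase/HRP/Amplex Red system (50uM Amplex, 30 min, dark) reports pyruvate formed by GPT2. Enzyme reaction: 10ng/uL GPT2, 2mM L-alanine, 250uM a-KG, 30 min room temperature, pH 7.5; 50uM AOA control.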
hNpr1 antagonist = antagonists of human natriuretic peptide receptor Npr1. P16066. HEK293 hNpr1 GloSensor cGMP, ANP-stimulated luminescence. Potency, µM (doses to about 46.3 µM), actives largely listed as inhibitors. actives 1.6% (n = 76,000); calls by dose curve; also: nearly all actives have a fitted effect of over 60% in size
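HEK293 cells stably expressing human Npr1 and cGMP GloSensor pGS-40F, loaded 2 h with 2% GloSensor reagent, given compound 30 min at room temperature. Luminescence read before and 20 min after 0.1 nM hNppA.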
Luciferase inh = blocks purified firefly luciferase enzyme activity. purified P. pyralis luciferase, luminescence, biochemical. Potency, µM (top dose mostly 115 µM), actives largely listed as inhibitors. P08659. actives 2.5% (n = 76,000); also: nearly all actives have a fitted effect of over 65% in size
Target sequence (P08659 whole entry, looked up): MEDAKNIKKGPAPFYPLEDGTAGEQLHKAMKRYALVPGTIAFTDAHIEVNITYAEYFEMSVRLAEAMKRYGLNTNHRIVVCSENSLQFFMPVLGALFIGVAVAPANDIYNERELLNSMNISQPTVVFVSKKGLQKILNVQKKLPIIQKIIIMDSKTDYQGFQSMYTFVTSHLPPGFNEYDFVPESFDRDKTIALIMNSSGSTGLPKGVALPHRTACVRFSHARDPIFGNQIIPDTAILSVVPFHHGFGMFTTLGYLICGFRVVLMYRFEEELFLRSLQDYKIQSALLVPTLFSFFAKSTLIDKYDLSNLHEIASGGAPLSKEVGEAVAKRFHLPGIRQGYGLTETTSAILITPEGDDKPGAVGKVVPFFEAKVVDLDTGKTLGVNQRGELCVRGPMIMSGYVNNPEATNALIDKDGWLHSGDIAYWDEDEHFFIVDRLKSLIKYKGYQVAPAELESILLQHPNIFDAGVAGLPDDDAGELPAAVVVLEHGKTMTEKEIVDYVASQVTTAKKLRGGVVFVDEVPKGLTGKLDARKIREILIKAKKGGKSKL
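Inhibitors were tested against purified firefly luciferase in a biochemical, low-substrate format (both substrates at 10uM) and luminescence measured with a CCD imager.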
HEK293 tox = cytotoxic compounds in HEK 293 cells; actives 6.6% (n = 94,000); Potency, µM (top dose mostly 115 µM), usual class: inhibitors; HEK 293 viability, ATP luminescence (CellTiter-Glo), 48-72 h; also: nearly all actives have a fitted effect of over 60% in size
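Luminescence from cellular ATP, measured with CellTiter-Glo, indicates HEK 293 viability. Cells plated at 250 cells/well are treated with compound for 48 or 72 hr at 37 degree Celsius before reagent addition.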
NIH3T3 tox = NIH 3T3 cell cytotoxicity; actives 4.3% (n = 94,000); NIH 3T3 viability, CellTiter-Glo ATP luminescence, 48-72 h; Potency, µM (series often up to 96.7 µM), most hits filed as inhibitors; also: nearly all actives have a fitted effect of over 55% in size
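First NIH 3T3 cells are plated at 400 cells/well; next compound is pinned in; then plates incubate 48 or 72 hr at 37 °C; finally CellTiter-Glo is added and luminescence read after 10 min.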
Large screens that a line does not name were inactive; ! = not confirmed by another sample. Compounds with a hit are over-represented: about 10% of the library has one in this group of screens. Unless noted, calls follow the shape of the dose curve; as a rule, active = well fitted curve in the direction sought with a large enough effect; inconclusive = small, poorly fitted or top-dose-only effect, or another doubt; inactive = no such curve, though single readings can be large; an effect the other way counts as inactive or inconclusive.

COc1cc(-c2nc3cc4[nH]c(=O)[nH]c4cc3[nH]2)cc(OC)c1O	Luciferase inh inconclusive
COCCn1c2c([n+](Cc3cnccn3)c1C)C(=O)c1ccccc1C2=O	GPT2 inh 0.153µM (no result: hNpr1 antagonist, Luciferase inh, HEK293 tox, NIH3T3 tox)
CC(=O)N1CCCC(c2nc(CCOCC3CC3)no2)C1 (centres undefined)	none
Cc1ccc(CCN2CCCCC23Cc2ccccc2CN([S+](C)(=O)[O-])C3)cc1 (centres undefined)	HEK293 tox 79µM, NIH3T3 tox inconclusive (no result: hNpr1 antagonist, Luciferase inh)
O=C(Cn1nc2c(cc1=O)CCCCC2)NCC1CCOCC1	none
Cc1ccc(N2CCN(C(=O)c3noc(-c4ccc(F)cc4)n3)CC2)cc1	Luciferase inh inconclusive
Cc1cccc(CC(=O)NCC2Cn3cccc3C(=O)N2C)c1 (centres undefined)	HEK293 tox inconclusive
O=C(C1CCCC1)N1CC2CC(C1)[C@H]1CCCC(=O)N1C2 (some centres undefined)	none
COc1ccc(-c2nnc3ccc(Nc4cccc(OC)c4)nn23)nc1	HEK293 tox inconclusive, NIH3T3 tox inconclusive
CCCCCCCCCCCCCCCC(=O)OC(C)C	none (no result: hNpr1 antagonist, Luciferase inh, HEK293 tox, NIH3T3 tox)
COc1ccc(NC(=O)C2CCN(C(=O)c3ncn4c3COC(c3ccc(OC)cc3)C4)CC2)cc1 (centres undefined)	none
COc1cc(NC(=O)C2CCN(C(=O)c3ncn4c3COC(c3ccccc3)C4)CC2)cc(OC)c1 (centres undefined)	Luciferase inh 25.1µM
Fc1cccc(CN2CCNc3cc(Nc4cccnc4)ncc3C2)c1	GPT2 inh inconclusive, Luciferase inh 35.5µM, HEK293 tox inconclusive, NIH3T3 tox 31.6µM
CC(C)CCNC(=O)CN1C(=O)NC2(CCCCC2)C1=O	none
O=C(NCc1cccnc1)c1nc(-c2ccccc2)cc2[nH]ccc12	HEK293 tox 89.1µM, NIH3T3 tox inconclusive
COc1ccc(C(=O)NC2CCCc3c2[nH]c2ccccc32)cc1OC (centres undefined)	HEK293 tox 44.7µM, NIH3T3 tox inconclusive
COc1ccc(CNC(=O)[C@@H]2CCC[C@@H](NC(=O)NC3(c4ccccc4)CCOCC3)CN(C)C(=O)C2)cc1	none
CC1=C[C@@H](CNCc2ccncc2)[C@H](C(C)C)C[C@H]1Cc1nnc(-c2ccc([N+](=O)[O-])cc2)o1	HEK293 tox 39.8µM, NIH3T3 tox inconclusive
COc1ccc(S(=O)(=O)N2CCc3c(C(=O)NCc4ccccn4)cccc32)cc1	hNpr1 antagonist inconclusive, HEK293 tox 35µM, NIH3T3 tox inconclusive
COc1ccc(-c2cc(C(=O)N3CCN(c4ncccn4)CC3)c3cnn(C)c3n2)cc1	HEK293 tox 39.8µM, NIH3T3 tox inconclusive (no result: GPT2 inh, hNpr1 antagonist, Luciferase inh)
COCCOc1ncccc1-c1noc([C@@H]2CCCN2Cc2ncc[nH]2)n1	none
c1cc(Cn2ccc3c(N4CCOCC4)nc(-c4ccc5cn[nH]c5c4)cc32)ccn1	HEK293 tox 39.8µM, NIH3T3 tox 25.1µM
O=S(=O)(c1ccc(Cl)cc1)c1nnn2c1nc(NCc1ccc(F)cc1)c1ccccc12	HEK293 tox inconclusive, NIH3T3 tox 31.6µM (no result: hNpr1 antagonist, Luciferase inh)
Cc1nn(-c2ccc(F)cc2)c(C)c1[C@@H]1C=C[C@@H](NS(=O)(=O)c2cccs2)C1	GPT2 inh inconclusive, HEK293 tox inconclusive, NIH3T3 tox inconclusive
Cc1noc(C)c1S(=O)(=O)N1CCC2(CC1)C(=O)N(C)c1ccccc12	HEK293 tox inconclusive
O=C(c1ccccn1)N1CCc2nc(C3CC3)nc(-c3ccc(Cl)cc3)c2C1	NIH3T3 tox 31.6µM (no result: hNpr1 antagonist, Luciferase inh)
O=C(C[C@@H]1CCNC[C@@H]1Cc1cc(-c2ccc(F)cc2)on1)NCc1ccc2c(c1)OCO2	GPT2 inh inconclusive, HEK293 tox inconclusive, NIH3T3 tox inconclusive
COc1ccccc1CN1CCC2(CC1)OC(=O)N(Cc1ccccc1F)C2(C)c1ccccc1 (centres undefined)	HEK293 tox 35µM, NIH3T3 tox 28µM
COc1ccc(-c2nc3c(c(=O)[nH]2)CCN(C(=O)c2ccccc2)C3)cc1	none
O=C(c1ncoc1C1CC1)N1CCOC(c2ccc(Cl)cc2)C1 (centres undefined)	HEK293 tox inconclusive, NIH3T3 tox inconclusive
CNC(=O)[C@@H]1C[C@H](n2cc(CNC(=O)Nc3cccc(Cl)c3)nn2)CN1	none
CC(C)C[C@@H]1N[C@H](C(=O)NC2CCC2)Cc2cn(CC3CC3)c3cccc1c23	HEK293 tox 56.2µM, NIH3T3 tox inconclusive
Cc1cc(C(=O)N2CC[C@@](O)(C3CCOCC3)[C@H](C)C2)ccc1F	none
O=C(Nc1ccccc1)c1nc2c(o1)CCN(Cc1cccs1)CC2	hNpr1 antagonist 7.94µM, Luciferase inh inconclusive, HEK293 tox inconclusive, NIH3T3 tox inconclusive
Cc1cc(C)n(CCC(=O)NCC2CCN(c3cc(-c4ccc(Cl)cc4)[nH]n3)CC2)n1	GPT2 inh inconclusive, HEK293 tox 35.5µM, NIH3T3 tox 31.6µM
CCN(C(=O)c1cc(-c2ccccc2C(F)(F)F)nc2c1cnn2C)c1ccccc1	HEK293 tox 25µM, NIH3T3 tox inconclusive (no result: GPT2 inh, hNpr1 antagonist, Luciferase inh)
O=C1NCc2ccccc2CC12CCN(Cc1ccc(F)cc1F)C2 (centres undefined)	none (no result: hNpr1 antagonist, Luciferase inh)
COCCN1CCC(CN(CC2CCCO2)C(=O)c2cccc(C#CC(C)(C)O)c2)CC1 (centres undefined)	none
O=C(c1nnn2c1COC(c1ccc(Cl)cc1)C2)N1CCN(C(=O)C2(c3ccccc3)CC2)CC1 (centres undefined)	hNpr1 antagonist inconclusive, HEK293 tox 22µM, NIH3T3 tox 28µM
COCCNC(=O)N1CCC2(CC1)CN(C)CC2COC (centres undefined)	none
CC(=O)Nc1ccc(C(=O)NC[C@@H]2C=C(C)[C@H](CC(=O)NCCN3CCOCC3)C[C@H]2C(C)C)cc1	GPT2 inh inconclusive, Luciferase inh 44.7µM
O=C(c1ccc[nH]1)N1CCCC(n2cc(-c3nc(-c4ccccc4)no3)nn2)C1 (centres undefined)	hNpr1 antagonist inconclusive, Luciferase inh inconclusive, HEK293 tox inconclusive, NIH3T3 tox inconclusive
O=C(Nc1ccc2c(c1)OCCO2)C1CCN(C(=O)N2CC3CC(C2)[C@H]2CCCC(=O)N2C3)CC1 (some centres undefined)	Luciferase inh 20µM
Cc1cn2nc(-c3nc(C4CCCN(C(=O)c5ccc(Cl)cc5)C4)no3)cc2c(=O)[nH]1 (centres undefined)	HEK293 tox inconclusive
CN(C)[C@@H]1CN(C(=O)c2ccsc2)CC[C@@H]1CO	none
COc1ccccc1CN1CCCn2nc(C)c(-c3ccccc3[S+](C)(=O)[O-])c21	GPT2 inh inconclusive, HEK293 tox 45µM, NIH3T3 tox 35µM
CN(C(=O)c1ccccc1)C1CCCc2ccccc21 (centres undefined)	HEK293 tox inconclusive, NIH3T3 tox inconclusive
CCn1c(CO)nnc1C1CC(NC(=O)CCCc2ccc(F)cc2)C1 (centres undefined)	none

Screens as filed in PubChem BioAssay.
